Experimental data taken from PubChem BioAssay (Tox21).
Records with an inconclusive call do not appear. Values without a mark were called inactive. The call rests on the fitted dose curve.

Tested on: not listed separately
Experiment: qHTS assay to identify small molecule agonists of the AP-1 signaling pathway (AID 1159526)
Details: ME-180 (cervical carcinoma) AP-1-bla reporter, beta-lactamase FRET ratio, 5 h; series mostly up to 76.8 µM; activation: at the top concentration
On the % scale 0 is the no-effect control and ±100 the full control effect.

Row | SMILES | activation
1 | COc1cc(C(=O)OC(COCCC(C)C)CN2CCOCC2)cc(OC)c1OC (centres undefined) | 7.13% [at 35.3 µM]
2 | O=C(CO)[C@@H](O)[C@H](O)[C@@H](O)CO | 0.314% [at 35.3 µM]
3 | CN(C)CCCCCCN(C)C | 0.457%
4 | CCCC(=O)O[C@]1(C(=O)CC)CC[C@H]2[C@@H]3CCC4=CC(=O)CC[C@]4(C)[C@H]3[C@@H](O)C[C@@]21C | 6.36% [at 35.3 µM]
5 | C=C(C)C(=O)OCCOCCOCCOCCOC(=O)C(=C)C | -4.33%
6 | CC12CCC(C(=O)C1=O)C2(C)C (centres undefined) | -2.89%
7 | O=C(O)Cc1csc(-c2ccc(Cl)cc2)n1 | -4.64% [at 35.3 µM]
8 | Cc1c(N)c(=O)n(-c2ccccc2)n1C | -0.991% [at 35.3 µM]
9 | CCCCN(CCC(=O)OCC)C(C)=O | 2.25%
10 | CCOC(=O)c1ccccc1 | -6.19%
11 | CCCOC(=O)CC | -4.41%
12 | OCCc1ccccn1 | -9.94%
13 | CC/C=C\CCOC(C)OCC (centres undefined) | -1.29% [at 35.3 µM]
14 | CN(C)CCN(C)CCN(C)C | -5.64%
15 | O=C(O)CNC(=O)c1ccc(CO)o1 | 1.13%
16 | CC(=O)N1C[C@H](O)C[C@H]1C(=O)O | -3.42% [at 35.3 µM]

Biological target: Retinoic acid receptor RXR-alpha (Homo sapiens) (UniProt P19793)
Sequence (P19793 whole entry, looked up): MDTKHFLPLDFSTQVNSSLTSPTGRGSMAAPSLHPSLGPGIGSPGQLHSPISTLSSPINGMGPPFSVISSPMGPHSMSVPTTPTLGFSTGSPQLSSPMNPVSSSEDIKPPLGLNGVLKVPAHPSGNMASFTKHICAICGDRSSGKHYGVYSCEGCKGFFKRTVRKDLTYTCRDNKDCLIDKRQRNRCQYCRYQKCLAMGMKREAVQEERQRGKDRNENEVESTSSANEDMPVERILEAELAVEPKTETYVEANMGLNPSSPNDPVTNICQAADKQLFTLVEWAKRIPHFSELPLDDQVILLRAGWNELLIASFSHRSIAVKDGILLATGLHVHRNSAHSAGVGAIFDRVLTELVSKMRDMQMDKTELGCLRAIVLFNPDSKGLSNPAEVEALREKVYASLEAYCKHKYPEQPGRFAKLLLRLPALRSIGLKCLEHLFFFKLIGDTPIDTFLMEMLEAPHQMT
Experiment: qHTS assay to identify small molecule agonists of the RXR signaling pathway (AID 1159527); further: nearly all actives have a fitted effect of over 35% in size
Details: HEK293T RXRa-UAS-bla, beta-lactamase ratio, 16 h; series mostly up to 76.8 µM; activation: at the top concentration
Outline: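 Read-out: beta-lactamase FRET ratio (405 nm excitation, 460 and 530 nm emission) after 2 hr substrate loading at room temperature. Cells were RXR-alpha-UAS-bla HEK 293T treated with compounds for 16 hr in 2% charcoal-stripped FBS medium.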

Row | SMILES | activation
17 | CC(=O)c1ccc2ccccc2c1 | 1.73%
18 | O=[N+]([O-])c1cncn1CCN1CCOCC1 | 0.785% [at 35.3 µM]
19 | CN(C)[C@@H]1C(=O)C(C(=O)NCN2CCCC2)=C(O)[C@@]2(O)C(=O)C3=C(O)c4c(O)cccc4[C@@](C)(O)C3C[C@@H]12 (some centres undefined) | -2.65% [at 35.3 µM]
20 | C[C@H]1[C@H](NC(=O)/C(=N/OC(C)(C)C(=O)O)c2csc(N)n2)C(=O)N1S(=O)(=O)O (stereo in doubt) | -1.9% [at 35.3 µM]
21 | C1CCC2(CCCCO2)OC1 | -14.6%
22 | CCOc1c(N2CCOCC2)cnn(C)c1=O | 4.75% [at 35.3 µM]
23 | CC(CC=O)CC(C)(C)C (centres undefined) | 0.54%
24 | CC1=CCC(O)(C(C)C)CC1 (centres undefined) | 4.85%
25 | O=C(O)CNC(=O)c1ccccc1 | 5.35% [at 35.3 µM]
26 | Cc1ncc([C@@H](CCCCCCc2ccc3c(n2)NCCC3)CC(=O)O)cn1 | 12.4%
27 | [Ca+2] | 1.08%
28 | Cc1cccc(C)c1NC(=O)CC12CCCN1CCC2 | 10.9% [at 35.3 µM]
29 | CCN1C=CN(C)C1C (centres undefined) | -2.69%
30 | CC1CCC(CO)CC1 (centres undefined) | 4.3%
31 | CCC(C)(CCCC(C)C)OC(C)=O (centres undefined) | 14.7%
32 | Nc1ccn([C@@H]2O[C@H](CO)[C@@H](O)C2O)c(=O)n1 (some centres undefined) | 1.33%
33 | O=C1NC(=O)C2CC=CCC12 (centres undefined) | 14.3%
34 | CC1(C)OC[C@@H](COC(=O)CCc2ccc(OC[C@@H](O)CNCCNC(=O)N3CCOCC3)cc2)O1 | 4.59% [at 35.3 µM]
35 | C[N+]1(C)[C@@H]2CC(OC(=O)[C@H](CO)c3ccccc3)C[C@H]1[C@@H]1O[C@@H]12 (some centres undefined) | 9.06% [at 35.3 µM]

Row | SMILES | activation
36 | CC(C)c1ccc2ncccc2c1 | 9.91%
37 | CCCCN1C=CN(C)C1 | 3.97% [at 15.8 µM]
38 | CCCCOC(=O)CCC(C)=O | 6.85%
39 | COc1cc(C(=O)OC(COCCC(C)C)CN2CCOCC2)cc(OC)c1OC (centres undefined) | 3.25% [at 35.3 µM]
40 | O=C(CO)[C@@H](O)[C@H](O)[C@@H](O)CO | 4.31% [at 35.3 µM]
41 | CN(C)CCCCCCN(C)C | 2.96%
42 | CCCC(=O)O[C@]1(C(=O)CC)CC[C@H]2[C@@H]3CCC4=CC(=O)CC[C@]4(C)[C@H]3[C@@H](O)C[C@@]21C | -27.5% [at 35.3 µM]
43 | C=C(C)C(=O)OCCOCCOCCOCCOC(=O)C(=C)C | -13.1%
44 | CC12CCC(C(=O)C1=O)C2(C)C (centres undefined) | -4.24%
45 | O=C(O)Cc1csc(-c2ccc(Cl)cc2)n1 | -0.5% [at 35.3 µM]
46 | Cc1c(N)c(=O)n(-c2ccccc2)n1C | 4.3% [at 35.3 µM]
47 | CCCCN(CCC(=O)OCC)C(C)=O | 5.2%
48 | CCOC(=O)c1ccccc1 | 6.83%
49 | CCCOC(=O)CC | -2.47%
50 | OCCc1ccccn1 | -3.76%
51 | CC/C=C\CCOC(C)OCC (centres undefined) | 4.01% [at 35.3 µM]
52 | CN(C)CCN(C)CCN(C)C | 5.97%
53 | O=C(O)CNC(=O)c1ccc(CO)o1 | -0.112%
54 | CC(=O)N1C[C@H](O)C[C@H]1C(=O)O | 7.02% [at 35.3 µM]
